a7 integrin act – activates integrin-mediated alleviation for muscular dystrophy; Potency, µM (top dose mostly 38.3 µM), actives largely listed as activators; alpha7betagal myoblasts, beta-gal FDG fluorescence, 48 h; actives 0.064% (n = 350,000); also: nearly all actives have a fitted effect of over 60% in size
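alpha7betagal+/- myoblasts (passage 13, 250/well) treated 48 h at 37C with compounds at 1:260 dilution of DMSO stock. Lysed, then beta-galactosidase activity read as FDG fluorescence (ex 480/em 540) after 30 min, with pre-read for autofluorescence.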
DRD3 agonist – agonists of human D3 dopamine receptor | P35462 | D3R DiscoveRx beta-arrestin cells, luminescence, 90 min | max activation, % | actives 0.58% (n = 410,000); in the data active = max activation above about 30%
Target sequence (P35462 whole entry, looked up): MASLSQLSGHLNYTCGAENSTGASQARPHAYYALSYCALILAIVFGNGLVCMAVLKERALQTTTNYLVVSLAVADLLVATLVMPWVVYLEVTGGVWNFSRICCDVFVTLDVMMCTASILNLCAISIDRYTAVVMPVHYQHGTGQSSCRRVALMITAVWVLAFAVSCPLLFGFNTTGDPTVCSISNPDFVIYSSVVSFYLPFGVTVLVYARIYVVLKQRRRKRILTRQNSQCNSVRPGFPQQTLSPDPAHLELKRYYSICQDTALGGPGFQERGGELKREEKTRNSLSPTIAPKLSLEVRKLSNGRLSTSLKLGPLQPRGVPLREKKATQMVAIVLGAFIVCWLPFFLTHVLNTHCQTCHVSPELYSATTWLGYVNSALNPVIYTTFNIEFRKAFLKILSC
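Agonist mode: compounds and dopamine controls were applied to plated cells for 90 min at 37 degrees C after an overnight attachment at 1500 cells/well. Luminescent read-out followed 30 - 60 minutes at room temperature with DiscoveRx detection reagent.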
S2 tox – reduces viability in counter-screen for ATXN expression inhibitors. S2 cells (HEK-293 line with an ATXN2-luciferase reporter) viability, CellTiter-Fluor protease fluorescence, 24 h. Potency, µM (highest dose often 56.7 µM), hits mostly cytotoxic. actives 0.49% (n = 400,000). AID 651635; also: nearly all actives have a fitted effect of over 40% in size
ATXN2 expr inh – ATXN2 expression inhibition | actives 0.72% (n = 360,000) | Potency, µM (series often up to 57 µM), most hits filed as inhibitors | HEK-293 ATXN2-luciferase reporter, luminescence, 24 h; also: nearly all actives have a fitted effect of over 55% in size
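ATXN2-luciferase reporter cells (luciferase flanked by upstream and downstream ATXN2 gene portions) were treated 24 h at 37 °C with compounds at up to 57 uM. SteadyGlo luminescence gave expression; GF-AFC fluorescence gave viability.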
IL-1B inflam inh – inflammasome signaling inhibition, IL-1 beta readout; THP-1 LPS/ATP IL-1B secretion, AlphaLISA, 16 h; hits give low values; activity change, % at 57.5 µM; actives 4.7% (n = 360,000); AID 743279; in the data active = activity change below about -50%; inconclusive = mostly about -30% to -49%
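THP-1 cells pretreated 1 hr with compounds (up to 57.5 uM final), then stimulated with LPS (250 ng/mL final) plus ATP (1.25 mM final); secreted IL-1B measured by AlphaLISA after 16 hr, decreased signal indicating inhibition.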
DRD3 antagonist – blocks the human D3 dopamine receptor; P35462; D3R cells, DiscoveRx beta-arrestin luminescence, antagonist mode; hits give low values; max response, negative = inhibition, %; actives 2.5% (n = 360,000); AID 652054; in the data active = max response below about -50%; inconclusive = no clear call, values can overlap the other calls
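Cells expressing the human receptor were seeded at 1500 cells/well, incubated overnight at 37 degrees C in 5% CO2, then exposed to library compounds with dopamine controls for 90 minutes at 37 degrees C before luminescent detection.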
Numbers stand for hits; - = inactive; ? = inconclusive; . = no result given. Compounds with a hit are over-represented: about 7% of the library has one in this group of screens. Unless noted, calls follow the shape of the dose curve; as a rule, active = well fitted curve in the direction sought with a large enough effect; inconclusive = small, poorly fitted or top-dose-only effect, or another doubt; inactive = no such curve, though single readings can be large; an effect the other way counts as inactive or inconclusive.

SMILES	a7 integrin act	DRD3 agonist	S2 tox	ATXN2 expr inh	IL-1B inflam inh	DRD3 antagonist
Fc1ccc(C(OCCN2CCCC2)c2ccc(F)cc2)cc1	?	-	-	-	?	-61
CCCCn1c(O)c(C(CC)=NCCCN(C)C)c(=O)[nH]c1=O	-	-	-	-	-	-64
Cc1cccc(-n2c(-c3ccccc3)nc3ccccc3c2=O)n1	-	-	?	-	-	?
CN(CC1COc2ccccc2O1)c1nc(-c2cccnc2)nc2ccccc12 (centres undefined)	-	-	-	-	?	-
Cc1ccc(Cn2cc(C=O)c3ccccc32)cc1	-	-	?	?	-	-
c1coc(CN2Cc3ccccc3-n3nncc3C2)c1	-	-	-	-	-	-
COc1ccc(CN2Cc3cc(-c4cccc(F)c4)ccc3-n3nncc3C2)cc1	.	-	-	-	-	-
Cc1ccc2c(CN3CC=C(c4ccccc4)CC3)cc(=O)oc2c1C	-	40	-	-	-	-
O=C1NC(=O)N(c2ccccc2)C(=O)/C1=C\C=C\c1ccccc1	-	-	14µM	14µM	-98	-
CCN(CC)CCOC(=O)C(C)(c1ccccc1)c1ccccc1	.	-	-	-	.	.
O=C(NCC1=C(c2ccc3ccccc3c2)C[C@@H]2CC[C@H]1N2Cc1ccco1)c1ccc([N+](=O)[O-])cc1	-	-	.	?	-71	?
CC(C)c1ccc(N2C(=O)NC(=O)/C(=C/C=C/c3ccco3)C2=O)cc1	-	-	.	28µM	?	?
CCOC(=O)[C@]12Cc3c(cc(OC)c(OC)c3OC)[C@H]1N(Cc1ccccc1)C(=O)c1ccccc12	-	-	-	-	?	-
CCC1=CCN(CCc2c(C)[nH]c3ccccc23)CC1	-	-	-	-	-	-63.4
O=C(c1ccc2c3c(cccc13)CC2)C1CCCN(Cc2ncc[nH]2)C1 (centres undefined)	-	-	-	-	?	-
CN1CCN(Cc2ccc3ccccc3c2)CC1	-	-	-	.	-	-
COc1ccc(C(c2nnnn2C(C)(C)C)N2CCC3(CC2)C(=O)NCN3c2ccccc2)cc1 (centres undefined)	.	-	?	-	-	-
CC1(C)CC(n2[nH]c(=O)c3c2NC(=O)CSC3c2ccc(F)cc2)CCO1 (centres undefined)	-	-	?	-	-	-
Cc1ccccc1NC(=O)CCl	-	-	?	.	-86	-
CCOC(=O)[C@]12Cc3cc(Cl)ccc3[C@H]1N(Cc1ccccc1)C(=O)c1cc(OC)ccc12	.	-	13µM	18µM	-113	?
Clc1cccc(N2CCNCC2)c1Cl	-	-	-	-	-	-56.0
COc1ccccc1N1CCN(C2CCN(C(=O)c3cccs3)CC2)CC1	-	-	?	-	-	-63
O=P(Oc1ccccc1)(Oc1ccccc1)C(Nc1ccccc1)c1ccccc1 (centres undefined)	-	-	-	-	-	-
O=c1[nH]c2ccccc2n1C1CCN(C(c2cc3ccccc3o2)c2nnnn2Cc2ccccc2)CC1 (centres undefined)	.	-	.	20µM	?	-
CCOC(=O)[C@]12Cc3c(cc(OC)c(OC)c3OC)[C@H]1N(C)C(=O)c1ccccc12	.	-	?	-	-54.8	-62.9
Cc1cc(C=C2C(=O)N(C)C(=S)N(C)C2=O)c(C)n1-c1cccnc1	-	-	-	-	-68.0	-
CN(C)[C@@H]1C(=O)C(C(N)=O)=C(O)[C@@]2(O)C(=O)C3=C(O)c4c(O)cccc4[C@@](C)(O)C3[C@H](O)C12 (some centres undefined)	.	-	-	-	-	-
N#Cc1c(/N=C/C2C(=O)NC(=S)NC2=O)sc2c1CCCC2	-	32	-	-	-	-
CCN1CCN(c2ncnc3ccc(Br)cc23)CC1	-	-	-	-	-	-65.7
COc1ccc(/C=C/c2nc3ccccc3c(=O)n2-c2ccc(C)cc2)cc1O	.	-	.	.	.	.

High-throughput results as filed in PubChem BioAssay.
